# According to PubChem BioAssay AID583 (Sanford-Burnham Center for Chemical Genomics, 2007):
# The whole screen tested about 140,000 compounds, of which about 80 (0.06%) were called active. The sample holds actives, similar compounds and a random draw of the others, so the mix is not that of the screen. Rule as the data show it: active = displacement above about 50%; inactive = the rest.
# Biological target: Heat shock 70 kDa protein 1A (Homo sapiens) (UniProt P0DMV8)
# Assay: Hsp70 inhibitors, probe displacement, primary screen, biochemical, fluorescence polarization (AID 583);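 also: plate controls were vehicle for no effect and reference ligand for full effect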
# Conditions: mP, at 20 µM, stronger effect = higher value
# Sequence of Heat shock 70 kDa protein 1A (Homo sapiens) (P0DMV8 whole entry, looked up): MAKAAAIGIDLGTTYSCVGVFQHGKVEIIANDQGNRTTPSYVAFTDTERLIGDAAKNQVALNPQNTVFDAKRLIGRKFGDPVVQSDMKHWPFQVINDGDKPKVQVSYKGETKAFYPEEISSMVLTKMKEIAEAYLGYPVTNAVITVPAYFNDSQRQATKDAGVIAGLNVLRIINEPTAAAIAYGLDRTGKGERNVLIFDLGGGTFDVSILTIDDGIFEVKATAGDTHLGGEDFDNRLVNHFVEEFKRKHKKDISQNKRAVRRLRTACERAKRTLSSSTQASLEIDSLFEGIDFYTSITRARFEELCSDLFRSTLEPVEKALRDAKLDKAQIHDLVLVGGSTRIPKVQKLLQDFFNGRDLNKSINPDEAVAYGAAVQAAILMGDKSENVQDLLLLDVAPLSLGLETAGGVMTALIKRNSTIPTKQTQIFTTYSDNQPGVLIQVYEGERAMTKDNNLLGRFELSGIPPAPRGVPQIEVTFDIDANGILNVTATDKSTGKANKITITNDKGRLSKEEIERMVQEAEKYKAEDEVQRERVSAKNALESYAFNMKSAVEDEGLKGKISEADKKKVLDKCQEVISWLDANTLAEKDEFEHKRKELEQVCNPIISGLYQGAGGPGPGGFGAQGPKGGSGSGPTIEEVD
row,SMILES,displacement
1,Cc1ccc(-n2[nH]c(C)c(C=Nc3ccc(C)cn3)c2=O)cc1,2% (inactive)
2,O=C(O)CCCCCN1C(=O)/C(=C/c2cccc(F)c2)SC1=S,-1.8% (inactive)
3,Cn1c(CN2CCCCC2)nc2cc(NC(=O)c3ccccc3)ccc21,1.9% (inactive)
4,O=C1NC(=S)N/C1=C\c1ccc(-c2cccc([N+](=O)[O-])c2)o1,0.3% (inactive)
5,CCOc1cccc(=[O+]CC)c2c(C)oc(C)c12,80.7% (active)
6,CCCCOc1ccc(N2C(=O)C3CC(C)=C(C)CC3C2=O)cc1 (stereo not drawn),0.2% (inactive)
7,O=C(Nc1ccccc1)c1ccccc1C(=O)N1CCCCC1,4.4% (inactive)
8,O=C(NN1CCOCC1)c1cc2ccccc2oc1=O,1.1% (inactive)
9,Brc1ccc(/C=N/c2ncn[nH]2)cc1,3.3% (inactive)
10,CC(=O)Nc1ccc(N2C(=O)c3cc4ccccc4cc3C2=O)cc1,5.1% (inactive)
11,CC(=O)NS(=O)(=O)c1ccc(NC(=O)c2ccc([N+](=O)[O-])c(C)c2)cc1,61.3% (active)
12,Cc1ccc(NC2=C(Cl)C(=O)N(c3ccccc3Cl)C2=O)cc1C,0.5% (inactive)
13,COc1ccc2[nH]c(=O)c(CN(C(=O)c3ccco3)C3CCCCC3)cc2c1,-0.4% (inactive)
14,CCN(CC)S(=O)(=O)c1ccc2oc(Nc3ccc4c(c3)OCCO4)nc2c1,0.7% (inactive)
15,COc1ccc(/C=C/C(=O)Nc2nc(C)c(C)s2)cc1OC,-0.1% (inactive)
16,O=C1c2ccccc2C(=O)N1/N=C/c1ccc(O)cc1O,-1.5% (inactive)
17,Cc1ccc(N2C(=O)C3CC=C(c4ccccc4)CC3C2=O)cc1 (stereo not drawn),-0.4% (inactive)
18,CC1CCCCN1CCNC(=O)CC1Oc2ccccc2NC1=O (stereo not drawn),9.4% (inactive)
19,Cc1ccc(-c2ccccc2)n1-c1cccc(C(=O)O)c1,-1.8% (inactive)
20,O=C1N=c2ccccc2=C1c1sc(=O)n(-c2ccc(O)cc2)c1O,-21.2% (inactive)

row,SMILES,displacement
1,Cc1ccc(/C(N)=N/OC(=O)c2ccc(Br)cc2)cc1,1.1% (inactive)
2,O=C(N=Nc1c(O)n(Cc2ccccc2)c2ccccc12)c1ccccc1O,2.1% (inactive)
3,Cc1c(C#N)c2nc3ccccc3n2c(=O)/c1=C/c1sc2ccccc2c1O,2.1% (inactive)
4,Cc1ccc(-c2ccccc2)n1-c1ccccc1C(=O)O,5.6% (inactive)
5,O=C1NC(=S)N/C1=C/c1ccc(-c2cc([N+](=O)[O-])ccc2Cl)o1,17.3% (inactive)
6,COCCOC(=O)c1ccc(NC(=O)COc2ccc(C)c(C)c2)cc1,86.3% (active)
7,Cc1nc(=O)c(-c2ccccc2)c(C)n1-c1ccccc1C(=O)O,6.5% (inactive)
8,COc1ccc(OC)c(NC(=S)NC(NC(=O)Cc2ccccc2)C(Cl)(Cl)Cl)c1 (stereo not drawn),-6.4% (inactive)
9,CCOC(=O)c1[nH]cnc1C(=O)Nc1ccccc1,0% (inactive)
10,CC1(C)OC(=O)C(=Cc2ccc(I)o2)C(=O)O1,97.3% (active)
11,O=C1C(=O)N(CC2CCCO2)C(c2cccc([N+](=O)[O-])c2)/C1=C(/O)c1ccccc1 (stereo not drawn),-4.4% (inactive)
12,CCN(CC)CCn1c2ccccc2n2cc(C(C)(C)C)nc12,0% (inactive)
13,COc1cc(C(=O)NC2CC3CCCC(C2)N3CC(=O)Nc2ccccc2)cc(OC)c1OC (stereo not drawn),2% (inactive)
14,NC1=NC(=O)/C(=C\c2ccc(-c3ccc([N+](=O)[O-])cc3)o2)S1,-5.8% (inactive)
15,CC(=O)c1ccc(-n2c(C)ccc2C)cc1,6.4% (inactive)
16,O=C1N/C(=N/N=C/c2ccccc2)SC1Cc1ccccc1Cl (stereo not drawn),-1.4% (inactive)
17,CC1=C(C)CC2C(=O)N(c3ccc(Br)cc3)C(=O)C2C1 (stereo not drawn),4.3% (inactive)
18,O=C(O)COc1ccc(N2C(=O)C=CC2=O)cc1,0.9% (inactive)
19,O=C(O)C1Nc2ccc([N+](=O)[O-])cc2C2C=CCC12 (stereo not drawn),102% (active)
20,O=C(O)CCN1C(=O)/C(=C2\C(=O)N(Cc3ccccc3Cl)c3ccccc32)SC1=S,53.2% (active)

row,SMILES,displacement
1,Cc1ccc(C)n1-c1ccc(Cl)cc1C(=O)O,104% (active)
2,Nc1ccc2c(c1)C(=O)N(c1ccccc1)C2=O,8.5% (inactive)
3,Cc1c(C(=O)Nc2ccc(-c3nc4cc(Cl)ccc4o3)cc2)cccc1[N+](=O)[O-],-7% (inactive)
4,Cc1ccc(C)n1-c1ccc(O)c(C(=O)O)c1,98.2% (active)
5,O=C1NC(=O)N(c2ccc(Br)cc2)C(=O)/C1=C/c1ccco1,54% (active)
6,C/C(=N\NC(=O)c1cc(-c2cccc([N+](=O)[O-])c2)n[nH]1)c1ccccc1O,-0.9% (inactive)
7,Cc1cccc(OCC(=O)N2CCN(C(=O)c3cccs3)CC2)c1,-2.2% (inactive)
8,COc1ccc(Cn2c3nc4ccccc4nc3c3c(=O)n(Cc4ccco4)c(C)nc32)cc1,2.5% (inactive)
9,CCc1ccccc1NC(=O)CN(c1ccc(OC)c(Cl)c1)S(C)(=O)=O,-3.3% (inactive)
10,Cc1nc(=O)c(-c2ccccc2)c(C)n1-c1ccc(C(=O)O)c(O)c1,0.2% (inactive)
11,O=C1NN(c2ccc(F)c(Cl)c2)C(=O)/C1=C\c1ccc(-c2cccc(C(=O)O)c2)o1,5.7% (inactive)
12,COc1cc(/C=C2/SC(=S)NC2=O)cc(Cl)c1OCc1ccccc1F,-0.4% (inactive)
13,O=C(O)C1Nc2c(cccc2[N+](=O)[O-])C2C=CCC12 (stereo not drawn),76.9% (active)
14,CC1=NN(c2cccc(C(=O)O)c2)C(=O)/C1=C\c1ccco1,6.9% (inactive)
15,O=C(CCn1nnc2ccccc2c1=O)NCC1CCC(C(=O)O)CC1 (stereo not drawn),2% (inactive)
16,Cc1ccc(C)n1-c1ccc(Cl)c(C(=O)O)c1,83.5% (active)
17,Cc1c(C#N)c2nc3ccccc3n2c(=O)/c1=C\c1c(O)n(-c2ccc(Br)cc2)[nH]c1=O,24.7% (inactive)
18,CC(Oc1ccc2c3c(c(=O)oc2c1)CCCC3)C(=O)c1ccccc1 (stereo not drawn),2.3% (inactive)
